From PubChem BioAssay (Tox21)
Inconclusive results are not listed. Activity calls are given as the source filed them. Unless noted, calls follow the shape of the dose curve; as a rule, active = well fitted curve in the direction sought with a large enough effect in the repeat runs; inconclusive = weak or mixed curves; inactive = no such curve, though single readings can be large; an effect the other way counts as inactive or inconclusive.

Columns and labels:
[1] = qHTS assay to identify aromatase inhibitors - cell viability counter screen (AID 743084); settings: MCF-7 aro ERE viability, CellTiter-Fluor, 24 h; series mostly up to 70.3 µM;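 also: cells stimulated with testosterone during compound exposure; nearly all actives have a fitted effect of over 55% in size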
[2] = target: Aryl hydrocarbon receptor (Homo sapiens) (UniProt P35869); experiment: qHTS assay to identify small molecule that activate the aryl hydrocarbon receptor (AhR) signaling pathway (AID 743085); settings: HepG2 AhR-luc (HG2L7.5c1), luciferase, 24 h; series mostly up to 70.3 µM;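 also: HG2L7.5c1 human HepG2 liver cells with stably integrated DRE-driven firefly reporter; nearly all actives have a fitted effect of over 15% in size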
Method in brief: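 Compounds were tested in HepG2 hepatocellular carcinoma cells harbouring a stably integrated luciferase gene under control of 20 DREs. Increased reporter signal after 24 h treatment at 37C was taken as AhR activation.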

[3] = qHTS assay to identify small molecule that activate the aryl hydrocarbon receptor (AhR) signaling pathway - cell viability counter screen (AID 743086); settings: HepG2-AhR-luc viability, CellTiter-Fluor, 24 h; series mostly up to 70.3 µM;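 also: HepG2 liver cells carrying the AhR DRE luciferase reporter; nearly all actives have a fitted effect of over 45% in size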
Method in brief: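 HepG2-AhR-luc (HG2L7.5c1) cells, 4000/well, treated 24 h at 37 C with compound; viability measured as CellTiter-Fluor fluorescence after 30 min in the same wells as the luciferase read.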

[4] = target: Peroxisome proliferator-activated receptor gamma (Homo sapiens) (UniProt P37231); experiment: qHTS assay to identify small molecule agonists of the peroxisome proliferator-activated receptor gamma (PPARg) signaling pathway (AID 743094; active = well fitted activation curve with a large enough effect in the signal ratio in the repeat runs, not every such curve was filed as active; the % refers to the signal ratio); settings: HEK293H PPARg-UAS-bla, beta-lactamase FRET ratio, 17 h; series mostly up to 57 µM
Method in brief: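 Beta-lactamase FRET fluorescence was the read-out after a 1 h room-temperature substrate step, following 17 h compound treatment at 37C of HEK293H cells expressing a UAS-driven bla reporter responsive to PPARg.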

[5] = target: Peroxisome proliferator-activated receptor gamma (Homo sapiens) (UniProt P37231); experiment: qHTS assay to identify small molecule antagonists of the peroxisome proliferator-activated receptor gamma (PPARg) signaling pathway (AID 743191; calls by dose curve; also: nearly all actives have a fitted effect of over 30% in size); settings: HEK293H PPARg-UAS-bla, beta-lactamase ratio, antagonist, 17 h; series mostly up to 62.6 µM
Method in brief: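 GeneBLAzer PPARg UAS-bla HEK293H cells, 5 h post-plating, exposed to compounds 17 h at 37C. LiveBLAzer B/G FRET substrate added for 1 h at room temperature; beta-lactamase reporter read by fluorescence intensity.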

[6] = qHTS assay to identify small molecule antagonists of the peroxisome proliferator-activated receptor gamma (PPARg) signaling pathway - cell viability counter screen (AID 743194); settings: PPARg-bla HEK293H viability, CellTiter-Glo luminescence, 17 h, co-treated with 50 nM rosiglitazone; series mostly up to 62.6 µM; also: nearly all actives have a fitted effect of over 55% in size
Method in brief: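 Cytotoxicity counter screen in PPARg-bla HEK293H cells, same wells as reporter assay. Compounds plus 50 nM rosiglitazone (final) for 17 h at 37 C, then viability read by CellTiter-Glo luminescence.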

[7] = qHTS assay for small molecule agonists of the antioxidant response element (ARE) signaling pathway (AID 743202; active = well fitted activation curve with a large enough effect in the signal ratio in the repeat runs, not every such curve was filed as active; the % refers to the signal ratio); settings: HepG2 ARE-bla reporter, beta-lactamase FRET, 16 h; series mostly up to 73.3 µM
Method in brief: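 Agonist mode reporter screen: HepG2 cells with ARE-controlled beta-lactamase are incubated with test compounds for 16 h at 37 C, and beta-lactamase activity is measured as fluorescence of cleaved B/G FRET substrate.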

[8] = qHTS assay for small molecule agonists of the antioxidant response element (ARE) signaling pathway - cell viability counter screen (AID 743203; calls by dose curve; also: nearly all actives have a fitted effect of over 55% in size); settings: ARE-bla HepG2 viability, CellTiter-Glo luminescence, 16 h; series mostly up to 73.3 µM
Method in brief: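 HepG2 cells carrying ARE-driven beta-lactamase; 2,000 cells/well; 5 hrs plating; compound pinned from DMSO; 16 hrs 37C/5% CO2; CellTiter-Glo added; 30 min RT; luminescence.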

[9] = qHTS assay for small molecule activators of the heat shock response signaling pathway - cell viability counter screen (AID 743209); settings: HSE-bla HeLa viability, CellTiter-Glo luminescence, 5 h; series mostly up to 62.6 µM; also: nearly all actives have a fitted effect of over 50% in size
Method in brief: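 Luminescence from CellTiter-Glo, added after the beta-lactamase FRET read, gave the viability signal. Cells were HSE-bla HeLa treated with DMSO-dissolved compounds for 5 h at 37 C following overnight plating.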

[10] = qHTS assay for small molecule activators of the heat shock response signaling pathway (AID 743210; active = well fitted activation curve with a large enough effect in the signal ratio in the repeat runs, with a control signal flat, not every such curve was filed as active; the % refers to the signal ratio;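 also: HeLa cells with beta-lactamase reporter driven by heat shock elements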); settings: HeLa HSE-bla reporter, beta-lactamase ratio, 5 h; series mostly up to 62.6 µM
Method in brief: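 Quantitative high-throughput format using an engineered HeLa line in which heat shock response elements drive beta-lactamase; after 5 h with compound, cells received a B/G FRET substrate and fluorescence was read.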

[11] = qHTS assay to identify small molecule agonists of the peroxisome proliferator-activated receptor delta (PPARd) signaling pathway - cell viability counter screen (AID 743211); settings: PPARd-bla HEK293H viability, CellTiter-Glo luminescence, 17 h; series mostly up to 62.6 µM; also: nearly all actives have a fitted effect of over 55% in size
Method in brief: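 Counter screen for cytotoxicity run in parallel with the PPARd reporter screen. Beta-lactamase reporter HEK293H cells exposed to compounds 17 h; ATP-based CellTiter-Glo luminescence quantified viability.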

[12] = qHTS assay to identify small molecule antagonists of the peroxisome proliferator-activated receptor delta (PPARd) signaling pathway - cell viability counter screen (AID 743213); settings: PPARd-bla HEK293H viability, CellTiter-Glo luminescence, 17 h; series mostly up to 62 µM; also: nearly all actives have a fitted effect of over 50% in size
Method in brief: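 PPARd-bla HEK293H cells (3000/well) got compound plus 300 nM L165041 agonist for 17 h at 37 C. Viability in the same wells came from CellTiter-Glo luminescence after 30 min at room temperature.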

[13] = qHTS assay to identify small molecule agonists of the farnesoid-X-receptor (FXR) signaling pathway - cell viability counter screen (AID 743218); settings: FXR-bla HEK293T viability, CellTiter-Glo luminescence, 16 h; series mostly up to 62.6 µM; also: nearly all actives have a fitted effect of over 45% in size
Method in brief: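 HEK 293T FXR-bla cells; 5 h pre-incubation, 16 h compound exposure at 37 C; LiveBLAzer substrate 2 h RT, then CellTiter-Glo 30 min RT, luminescence.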

[14] = qHTS assay to identify small molecule antagonists of the farnesoid-X-receptor (FXR) signaling pathway - cell viability counter screen (AID 743221; active = well fitted cell-killing curve with a large enough effect in the repeat runs, not every such curve was filed as active; also: nearly all actives have a fitted effect of over 50% in size); settings: FXR-bla HEK293T viability, CellTiter-Glo luminescence, 16 h; series mostly up to 62.6 µM
Method in brief: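 Multiplexed counter screen: viability of FXR-bla HEK 293T cells under agonist stimulation by chenodeoxycholic acid (50 uM, final) and test compound for 16 h at 37 C, measured by CellTiter-Glo luminescence in the reporter wells.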

[15] = target: Vitamin D3 receptor (Homo sapiens) (UniProt P11473); experiment: qHTS assay to identify small molecule agonists of the vitamin D receptor (VDR) signaling pathway (AID 743222; calls by dose curve); settings: HEK293T VDR-UAS-bla, beta-lactamase FRET ratio, 16 h; series mostly up to 63.5 µM
Method in brief: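 VDR-bla cells, 2,000/well; 4 h preincubation 37C; cpd (DMSO) 16 h; LiveBLAzer B/G substrate 2 h RT; fluorescence intensity read.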

[16] = target: Vitamin D3 receptor (Homo sapiens) (UniProt P11473); experiment: qHTS assay to identify small molecule antagonists of the vitamin D receptor (VDR) signaling pathway (AID 743223; active = well fitted inhibition curve with a large enough effect in the signal ratio in the repeat runs, not every such curve was filed as active; the % refers to the signal ratio); settings: VDR-UAS-bla HEK293T, beta-lactamase FRET ratio, 16 h; series mostly up to 61 µM
Method in brief: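 Cells carrying a VDR-driven beta-lactamase reporter (VDR-bla) were co-treated with compound and 3 nM final 1alpha,25-dihydroxyvitamin D3 for 16 h at 37C; reporter activity was measured as FRET substrate fluorescence after 2 h at room temperature.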

[17] = target: Peroxisome proliferator-activated receptor delta (Homo sapiens) (UniProt Q03181); experiment: qHTS assay to identify small molecule agonists of the peroxisome proliferator-activated receptor delta (PPARd) signaling pathway (AID 743212; calls by dose curve); settings: HEK293H PPARd-UAS-bla, beta-lactamase FRET ratio, 17 h; series mostly up to 62.6 µM
Method in brief: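 Quantitative high-throughput agonist screen in a HEK293H beta-lactamase reporter line under UAS control. Compounds in DMSO, at 37 C. Fluorescence read after 2 h with FRET substrate at room temperature.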

[18] = target: Peroxisome proliferator-activated receptor delta (Homo sapiens) (UniProt Q03181); experiment: qHTS assay to identify small molecule antagonists of the peroxisome proliferator-activated receptor delta (PPARd) signaling pathway (AID 743215; active = well fitted inhibition curve with a large enough effect in the signal ratio in the repeat runs, not every such curve was filed as active; the % refers to the signal ratio;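 also: cells stimulated with agonist L165041 at 300 nM final during compound exposure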); settings: HEK293H PPARd-UAS-bla, beta-lactamase FRET ratio, antagonist, 17 h; series mostly up to 62 µM
Method in brief: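 Read-out is beta-lactamase FRET fluorescence, measured 2 h after substrate addition at room temperature. Beforehand, UAS-bla HEK293H cells carrying the PPARd reporter were exposed to compounds with L165041 at 300 nM final for 17 h at 37 C.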

[19] = target: Bile acid receptor (Homo sapiens) (UniProt Q96RI1); experiment: qHTS assay to identify small molecule antagonists of the farnesoid-X-receptor (FXR) signaling pathway (AID 743217; active = well fitted inhibition curve with a large enough effect in the signal ratio in the repeat runs, not every such curve was filed as active; the % refers to the signal ratio); settings: HEK293T FXR-UAS-bla, beta-lactamase ratio, CDCA-stimulated, 16 h; series mostly up to 62.6 µM
Method in brief: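 HEK 293T FXR-UAS-bla, 5000 cells/well; compound + CDCA 50 uM final; 16 h, 37 °C; B/G FRET substrate 2 h RT; fluorescence.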

[20] = target: Bile acid receptor (Homo sapiens) (UniProt Q96RI1); experiment: qHTS assay to identify small molecule agonists of the farnesoid-X-receptor (FXR) signaling pathway (AID 743220; active = well fitted activation curve with a large enough effect in the signal ratio in the repeat runs, not every such curve was filed as active; the % refers to the signal ratio); settings: HEK293T FXR-UAS-bla, beta-lactamase FRET ratio, 16 h; series mostly up to 62.6 µM
Method in brief: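 Beta-lactamase reporter under UAS control in GeneBLAzer FXR HEK 293T cells (5000/well) measured with LiveBLAzer FRET substrate after 2 h at room temperature. Compound exposure lasted 16 h at 37C.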
% is scaled to controls: 0 for no effect and ±100 for the full control effect.

Sequence of Vitamin D3 receptor (Homo sapiens) (P11473 whole entry, looked up): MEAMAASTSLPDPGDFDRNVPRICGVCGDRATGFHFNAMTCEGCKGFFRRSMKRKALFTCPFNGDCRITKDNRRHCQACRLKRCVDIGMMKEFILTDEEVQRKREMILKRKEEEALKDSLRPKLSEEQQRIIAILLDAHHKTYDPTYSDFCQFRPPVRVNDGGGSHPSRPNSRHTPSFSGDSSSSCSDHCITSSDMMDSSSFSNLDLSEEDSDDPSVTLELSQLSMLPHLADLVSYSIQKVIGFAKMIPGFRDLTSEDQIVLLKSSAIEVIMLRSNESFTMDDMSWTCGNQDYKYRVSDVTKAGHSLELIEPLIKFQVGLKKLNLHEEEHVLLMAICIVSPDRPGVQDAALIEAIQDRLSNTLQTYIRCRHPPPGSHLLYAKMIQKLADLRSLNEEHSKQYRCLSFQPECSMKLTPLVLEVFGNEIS
Sequence of Bile acid receptor (Homo sapiens) (Q96RI1 whole entry, looked up): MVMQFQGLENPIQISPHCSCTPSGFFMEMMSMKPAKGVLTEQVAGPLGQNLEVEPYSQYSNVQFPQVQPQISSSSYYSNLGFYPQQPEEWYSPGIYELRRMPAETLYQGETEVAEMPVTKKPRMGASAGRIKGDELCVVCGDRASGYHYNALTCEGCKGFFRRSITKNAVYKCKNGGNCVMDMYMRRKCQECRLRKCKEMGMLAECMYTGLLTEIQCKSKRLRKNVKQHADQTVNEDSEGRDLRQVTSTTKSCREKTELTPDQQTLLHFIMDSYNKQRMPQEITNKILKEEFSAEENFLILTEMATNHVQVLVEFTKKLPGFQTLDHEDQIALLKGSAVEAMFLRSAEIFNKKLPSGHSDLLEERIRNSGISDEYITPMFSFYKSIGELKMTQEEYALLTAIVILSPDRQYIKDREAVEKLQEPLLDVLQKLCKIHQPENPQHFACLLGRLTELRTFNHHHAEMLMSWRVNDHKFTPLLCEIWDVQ
Sequence of Aryl hydrocarbon receptor (Homo sapiens) (P35869 whole entry, looked up): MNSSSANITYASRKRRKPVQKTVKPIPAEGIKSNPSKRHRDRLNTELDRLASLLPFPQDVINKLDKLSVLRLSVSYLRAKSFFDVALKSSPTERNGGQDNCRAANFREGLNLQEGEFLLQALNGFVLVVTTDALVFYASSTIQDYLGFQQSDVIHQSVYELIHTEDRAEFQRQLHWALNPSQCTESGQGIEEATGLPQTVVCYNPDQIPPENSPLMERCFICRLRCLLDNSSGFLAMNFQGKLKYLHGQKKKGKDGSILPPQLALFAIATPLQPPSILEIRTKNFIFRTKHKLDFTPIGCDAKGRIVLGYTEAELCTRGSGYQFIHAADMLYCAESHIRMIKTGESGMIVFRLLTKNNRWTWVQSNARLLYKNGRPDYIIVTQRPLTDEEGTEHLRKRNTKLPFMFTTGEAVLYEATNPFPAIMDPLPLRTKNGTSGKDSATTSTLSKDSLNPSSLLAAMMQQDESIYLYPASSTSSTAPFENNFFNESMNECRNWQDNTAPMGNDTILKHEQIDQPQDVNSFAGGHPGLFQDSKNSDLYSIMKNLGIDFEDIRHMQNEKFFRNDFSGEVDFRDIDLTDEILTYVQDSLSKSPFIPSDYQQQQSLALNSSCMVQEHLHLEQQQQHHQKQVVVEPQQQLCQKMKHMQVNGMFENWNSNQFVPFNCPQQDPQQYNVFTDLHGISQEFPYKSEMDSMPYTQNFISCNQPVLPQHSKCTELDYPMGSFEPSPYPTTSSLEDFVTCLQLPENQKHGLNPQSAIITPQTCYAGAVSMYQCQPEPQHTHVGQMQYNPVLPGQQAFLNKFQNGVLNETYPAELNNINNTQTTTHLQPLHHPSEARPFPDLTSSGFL
Sequence of Peroxisome proliferator-activated receptor gamma (Homo sapiens) (P37231 whole entry, looked up): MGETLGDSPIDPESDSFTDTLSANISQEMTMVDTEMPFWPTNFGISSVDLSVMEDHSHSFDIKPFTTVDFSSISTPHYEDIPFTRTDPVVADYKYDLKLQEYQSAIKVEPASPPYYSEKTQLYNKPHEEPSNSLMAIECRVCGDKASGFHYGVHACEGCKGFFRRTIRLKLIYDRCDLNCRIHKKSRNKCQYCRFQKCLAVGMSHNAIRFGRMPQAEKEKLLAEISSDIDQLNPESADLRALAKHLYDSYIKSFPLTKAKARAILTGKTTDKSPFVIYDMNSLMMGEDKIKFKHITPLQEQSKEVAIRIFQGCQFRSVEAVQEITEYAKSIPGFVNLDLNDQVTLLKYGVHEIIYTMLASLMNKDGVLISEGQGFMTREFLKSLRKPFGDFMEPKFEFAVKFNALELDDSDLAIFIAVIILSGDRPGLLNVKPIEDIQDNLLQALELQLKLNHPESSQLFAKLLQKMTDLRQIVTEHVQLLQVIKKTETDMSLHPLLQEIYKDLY
Sequence of Peroxisome proliferator-activated receptor delta (Homo sapiens) (Q03181 whole entry, looked up): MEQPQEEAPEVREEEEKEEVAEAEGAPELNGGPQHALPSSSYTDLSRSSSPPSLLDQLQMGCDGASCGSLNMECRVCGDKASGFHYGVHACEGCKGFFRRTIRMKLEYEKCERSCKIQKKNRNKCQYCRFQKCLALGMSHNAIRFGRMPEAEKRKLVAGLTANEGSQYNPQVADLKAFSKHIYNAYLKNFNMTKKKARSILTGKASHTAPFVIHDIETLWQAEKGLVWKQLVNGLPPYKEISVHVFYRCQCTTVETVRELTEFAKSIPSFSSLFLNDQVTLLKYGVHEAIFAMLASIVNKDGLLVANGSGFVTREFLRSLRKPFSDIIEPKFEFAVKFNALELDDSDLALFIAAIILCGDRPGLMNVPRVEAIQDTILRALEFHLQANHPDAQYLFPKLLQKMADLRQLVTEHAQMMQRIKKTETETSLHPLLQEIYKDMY

Fc1ccc(Br)cc1
inactive: Potency [1] | Potency [2] | outcome [3] | outcome [4] | outcome [5] | outcome [6] | Potency [7] | outcome [8] | outcome [9] | Potency [10] | outcome [11] | outcome [12] | Potency [13] | Potency [14] | outcome [15] | outcome [16]

O=C(O)CCCC[C@@H]1SC[C@@H]2NC(=O)N[C@@H]21
inactive: Potency [1] | Potency [2] | outcome [3] | outcome [4] | outcome [5] | Potency [7] | outcome [8] | outcome [9] | Potency [10] | outcome [11] | outcome [17] | outcome [12] | Potency [18] | Potency [13] | Potency [14] | outcome [15] | outcome [16]

C#CCN(C)Cc1ccccc1
inactive: Potency [1] | Potency [2] | outcome [3] | outcome [4] | outcome [5] | Potency [7] | outcome [8] | outcome [9] | Potency [10] | outcome [11] | outcome [17] | outcome [12] | Potency [18] | Potency [13] | Potency [14]

CCCCC(CC)COC(=O)CCCCC(=O)OCC(CC)CCCC (configuration not stated)
inactive: Potency [1] | Potency [2] | outcome [3] | outcome [4] | outcome [5] | outcome [6] | Potency [7] | outcome [8] | outcome [9] | Potency [10] | outcome [11] | outcome [17] | outcome [12] | outcome [19] | Potency [13] | outcome [20] | Potency [14] | outcome [15] | outcome [16]

CCCCCC1=CCCC1=O
inactive: Potency [1] | Potency [2] | outcome [3] | outcome [4] | outcome [5] | outcome [6] | Potency [7] | outcome [8] | outcome [9] | Potency [10] | outcome [11] | outcome [17] | outcome [12] | Potency [18] | outcome [19] | Potency [13] | outcome [20] | Potency [14] | outcome [15] | outcome [16]

CCCCCCCCCCCCS
inactive: Potency [1] | Potency [2] | outcome [3] | outcome [4] | outcome [5] | outcome [6] | Potency [7] | outcome [8] | outcome [9] | Potency [10] | outcome [11] | outcome [17] | outcome [12] | Potency [18] | Potency [13] | Potency [14] | outcome [15] | outcome [16]

CCN(CC)CCCC(C)Nc1ccnc2cc(Cl)ccc12 (configuration not stated)
inactive: Potency [1] | Potency [2] | outcome [3] | outcome [4] | outcome [5] | activation [7] -11.9% [at 8.36 µM] | viability change, negative = cytotoxic [8] -7.65% [at 8.36 µM] | outcome [9] | Potency [10] | outcome [11] | outcome [17] | viability change, negative = cytotoxic [12] -17.6% [at 6.26 µM] | Potency [18] | Potency [13] | Potency [14] | outcome [15] | activity change, negative = inhibition [16] 1.54% [at 6.95 µM]
